In PubChem BioAssay (EPA / NIEHS):
The source made the active and inactive calls. How the source made its calls: active means hit-call score of the fitted dose curve at least 0.9, where 1 is the maximum; inactive means score below 0.9.

How the values were obtained:
Details in all cases: mRNA level, 48 h; actives raise or lower the signal
[1] = read-out: HGF (gene 3082); assay: LTEA_HepaRG_HGF: Life Technologies and Expression Analysis (LTEA) Assay for Hepatocyte Growth Facto (HGF) using HepaRG (AID 2283505)
Method in brief: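 Differentiated HepaRG cells in serum-free induction medium exposed 48 h in duplicate, 8 half-log concentrations from 100 uM in 0.5% DMSO. HGF mRNA by qRT-PCR, normalised to ACTB, GAPDH, POLR2A; bidirectional fitting.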

[2] = read-out: 3-Hydroxy-3-Methylglutaryl-CoA Synthase 2 (HMGCS2), HMGCS2 (gene 3158); assay: LTEA_HepaRG_HMGCS2: Life Technologies and Expression Analysis (LTEA) Assay for 3-Hydroxy-3-Methylglutaryl-CoA Synthase 2 (HMGCS2) using HepaRG (AID 2283504)
Method in brief: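 Human HepaRG cells in serum-free induction medium were exposed in duplicate for 48 h to 8-point half-log series from 100 uM top in 0.5% DMSO. HMGCS2 mRNA measured by TaqMan qRT-PCR, normalised to ACTB, GAPDH, POLR2A; bidirectional fit versus DMSO.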

[3] = read-out: Insulin Like Growth Factor 1 (IGF1), IGF1 (gene 3479); assay: LTEA_HepaRG_IGF1: Life Technologies and Expression Analysis (LTEA) Assay for Insulin Like Growth Factor 1 (IGF1) using HepaRG (AID 2283506)
Method in brief: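 Using human HepaRG liver cells, IGF1 transcript induction or suppression is measured 48 h after dosing across eight concentrations capped at 100 uM. Values derive from bidirectional concentration-response fitting with DMSO as baseline.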

[4] = read-out: Intercellular Adhesion Molecule 1 (ICAM1), ICAM1 (gene 3383); assay: LTEA_HepaRG_ICAM1: Life Technologies and Expression Analysis (LTEA) Assay for Intercellular Adhesion Molecule 1 (ICAM1) using HepaRG (AID 2283507)
Method in brief: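 Differentiated human HepaRG cells in serum-free induction medium exposed 48 h in duplicate to 8 half-log concentrations (top 100 uM, 0.5% DMSO). ICAM1 mRNA quantified by TaqMan qRT-PCR, normalized to ACTB, GAPDH and POLR2A; bidirectional fitting versus DMSO.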

[5] = read-out: Insulin-like growth factor-binding protein 1 (IGFBP1), IGFBP1 (gene 3484); assay: LTEA_HepaRG_IGFBP1: Life Technologies and Expression Analysis (LTEA) Assay for Insulin-like growth factor-binding protein 1 (IGFBP1) using HepaRG (AID 2283508)
Method in brief: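 HepaRG cells, plated 48 h then switched to serum-free induction medium, exposed in duplicate for 48 h to 8-point half-log series from 100 uM in 0.5% DMSO. mRNA measured by qRT-PCR, normalized to ACTB/GAPDH/POLR2A; bidirectional fit versus DMSO.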

[6] = read-out: Interleukin 6 (IL6), IL6 (gene 3569); assay: LTEA_HepaRG_IL6: Life Technologies and Expression Analysis (LTEA) Assay for Interleukin 6 (IL6) using HepaRG (AID 2283509)
Method in brief: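 HepaRG cells exposed in duplicate for 48 h to eight half-log concentrations, top 100 uM, in 0.5% DMSO serum-free induction medium. mRNA measured by qRT-PCR, normalized to ACTB, GAPDH and POLR2A. Bidirectional fit versus DMSO.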

[7] = read-out: Interleukin 6 Receptor (IL6R), IL6R (gene 3570); assay: LTEA_HepaRG_IL6R: Life Technologies and Expression Analysis (LTEA) Assay for Interleukin 6 Receptor (IL6R) using HepaRG (AID 2283510)
Method in brief: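 Concentration-response in human liver HepaRG cells: eight concentrations from 100 uM downward by half-logs, 48 h exposure, 0.5% DMSO vehicle. IL6R mRNA change measured by qRT-PCR and fitted in both directions relative to vehicle.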

[8] = read-out: Potassium channel subfamily K member 1 (KCNK1), KCNK1 (gene 3775); assay: LTEA_HepaRG_KCNK1: Life Technologies and Expression Analysis (LTEA) Assay for Potassium channel subfamily K member 1 (KCNK1) using HepaRG (AID 2283511)
Method in brief: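 Differentiated HepaRG cells, 48 h exposure in serum-free induction medium with 0.5% DMSO; 8 concentrations, half-log from 100 uM, duplicate. KCNK1 mRNA by qRT-PCR, normalized to ACTB, GAPDH, POLR2A; bidirectional fit vs DMSO.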

[9] = read-out: Keratin 19 (KRT19), KRT19 (gene 3880); assay: LTEA_HepaRG_KRT19: Life Technologies and Expression Analysis (LTEA) Assay for Keratin 19 (KRT19) using HepaRG (AID 2283512)
Method in brief: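 Differentiated HepaRG cells in serum-free induction medium, exposed 48 h in duplicate to 8 half-log concentrations up to 100 uM in 0.5% DMSO. KRT19 mRNA by qRT-PCR, normalized to ACTB, GAPDH, POLR2A; bidirectional fit vs DMSO.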

[10] = read-out: JUN Transcription Factor, JUN (gene 3725); assay: LTEA_HepaRG_JUN: Life Technologies and Expression Analysis (LTEA) Assay for JUN Transcription Factor using HepaRG (AID 2283513)
Method in brief: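 Human HepaRG liver cells receive test chemicals in 0.5% DMSO for 48 h across an eight-point range topping at 100 uM. Expression changes in JUN are scored in both directions against the DMSO vehicle.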

[11] = read-out: Lipase C (LIPC), LIPC (gene 3990); assay: LTEA_HepaRG_LIPC: Life Technologies and Expression Analysis (LTEA) Assay for Lipase C (LIPC) using HepaRG (AID 2283514)
Method in brief: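 HepaRG cells, 48 h after plating, treated in duplicate for 48 h in serum-free induction medium over 8 half-log concentrations from 100 uM, 0.5% DMSO. LIPC mRNA by TaqMan qRT-PCR normalized to ACTB/GAPDH/POLR2A; bidirectional fit versus DMSO.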

[12] = read-out: Lipoprotein lipase (LPL), LPL (gene 4023); assay: LTEA_HepaRG_LPL: Life Technologies and Expression Analysis (LTEA) Assay for Lipoprotein lipase (LPL) using HepaRG (AID 2283515)
Method in brief: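 Differentiated HepaRG cells, plated 48 h, then exposed 48 h in serum-free induction medium to 8 concentrations (top 100 uM, half-log steps) in 0.5% DMSO, duplicate. LPL mRNA measured by qRT-PCR, normalized to ACTB, GAPDH and POLR2A.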

[13] = read-out: MicroRNA 122 (MIR122), gene 406906; assay: LTEA_HepaRG_MIR122: Life Technologies and Expression Analysis (LTEA) Assay for MicroRNA 122 (MIR122) using HepaRG (AID 2283516); further: the transcript read is the microRNA miR-122
Method in brief: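 HepaRG, 48 h exposure, 8-pt half-log from 100 uM, 0.5% DMSO; TaqMan qRT-PCR; bidirectional fit vs DMSO.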

[14] = read-out: MYC, MYC (gene 4609); assay: LTEA_HepaRG_MYC: Life Technologies and Expression Analysis (LTEA) Assay for MYC using HepaRG (AID 2283518)
Method in brief: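 Differentiated HepaRG cells exposed 48 h in serum-free induction medium to 8 concentrations (top 100 uM, half-log steps; 0.5% DMSO), duplicate. MYC mRNA measured by Fluidigm qRT-PCR, normalized to ACTB, GAPDH, POLR2A; bidirectional fit versus DMSO.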

[15] = read-out: matrix metalloproteinase-3 (MMP3), MMP3 (gene 4314); assay: LTEA_HepaRG_MMP3: Life Technologies and Expression Analysis (LTEA) Assay for matrix metalloproteinase-3 (MMP3) using HepaRG (AID 2283519)
Method in brief: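 HepaRG cells (~100,000/well) in serum-free induction medium were dosed in duplicate for 48 h with an 8-point half-log series from 100 uM, 0.5% DMSO. MMP3 mRNA was quantified by Fluidigm TaqMan qRT-PCR, normalized to three housekeeping genes.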

[16] = read-out: Paternally Expressed 10 (PEG10), PEG10 (gene 23089); assay: LTEA_HepaRG_PEG10: Life Technologies and Expression Analysis (LTEA) Assay for Paternally Expressed 10 (PEG10) using HepaRG (AID 2283520);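 on AC50: PEG10 transcript by qRT-PCR normalised to ACTB GAPDH and POLR2A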
Method in brief: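 Chemicals tested on HepaRG cells for 48 h, highest concentration 100 uM. PEG10 expression assessed by qRT-PCR relative to DMSO control.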

[17] = read-out: Nuclear factor NF-kappa-B p105 subunit (Homo sapiens) (UniProt P19838); assay: LTEA_HepaRG_NFKB1: Life Technologies and Expression Analysis (LTEA) Assay for Nuclear Factor Kappa B Subunit 1 (NFKB1) using HepaRG (AID 2283521);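 further: TaqMan qRT-PCR transcript normalised to ACTB GAPDH and POLR2A housekeeping genes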
Method in brief: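 HepaRG, 48 h exposure; 8-pt half-log series from 100 uM in 0.5% DMSO; duplicates. Readout: NFKB1 mRNA by qRT-PCR (Fluidigm arrays), housekeeping-normalized. Gain/loss fit vs DMSO baseline.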

[18] = read-out: Protein phosphatase 2A (PPP2R4), PTPA (gene 5524); assay: LTEA_HepaRG_PPP2R4: Life Technologies and Expression Analysis (LTEA) Assay for Protein phosphatase 2A (PPP2R4) using HepaRG (AID 2283522)
Method in brief: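 Gene-expression endpoint in HepaRG hepatic cells: 48 h treatment across eight half-log concentrations up to 100 uM in 0.5% DMSO. PPP2R4 mRNA by qRT-PCR, normalized to three endogenous control genes.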

[19] = read-out: Phosphatase and tensin (PTEN), PTEN (gene 5728); assay: LTEA_HepaRG_PTEN: Life Technologies and Expression Analysis (LTEA) Assay for Phosphatase and tensin (PTEN) using HepaRG (AID 2283523)
Method in brief: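 HepaRG cells, 48 h after plating, exposed in duplicate for 48 h in serum-free induction medium to 8 half-log concentrations up to 100 uM (0.5% DMSO). PTEN mRNA by qRT-PCR, normalized to ACTB, GAPDH, POLR2A; bidirectional fit versus DMSO.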

Measured: AC50

Sequence of Nuclear factor NF-kappa-B p105 subunit (Homo sapiens) (P19838 whole entry, looked up): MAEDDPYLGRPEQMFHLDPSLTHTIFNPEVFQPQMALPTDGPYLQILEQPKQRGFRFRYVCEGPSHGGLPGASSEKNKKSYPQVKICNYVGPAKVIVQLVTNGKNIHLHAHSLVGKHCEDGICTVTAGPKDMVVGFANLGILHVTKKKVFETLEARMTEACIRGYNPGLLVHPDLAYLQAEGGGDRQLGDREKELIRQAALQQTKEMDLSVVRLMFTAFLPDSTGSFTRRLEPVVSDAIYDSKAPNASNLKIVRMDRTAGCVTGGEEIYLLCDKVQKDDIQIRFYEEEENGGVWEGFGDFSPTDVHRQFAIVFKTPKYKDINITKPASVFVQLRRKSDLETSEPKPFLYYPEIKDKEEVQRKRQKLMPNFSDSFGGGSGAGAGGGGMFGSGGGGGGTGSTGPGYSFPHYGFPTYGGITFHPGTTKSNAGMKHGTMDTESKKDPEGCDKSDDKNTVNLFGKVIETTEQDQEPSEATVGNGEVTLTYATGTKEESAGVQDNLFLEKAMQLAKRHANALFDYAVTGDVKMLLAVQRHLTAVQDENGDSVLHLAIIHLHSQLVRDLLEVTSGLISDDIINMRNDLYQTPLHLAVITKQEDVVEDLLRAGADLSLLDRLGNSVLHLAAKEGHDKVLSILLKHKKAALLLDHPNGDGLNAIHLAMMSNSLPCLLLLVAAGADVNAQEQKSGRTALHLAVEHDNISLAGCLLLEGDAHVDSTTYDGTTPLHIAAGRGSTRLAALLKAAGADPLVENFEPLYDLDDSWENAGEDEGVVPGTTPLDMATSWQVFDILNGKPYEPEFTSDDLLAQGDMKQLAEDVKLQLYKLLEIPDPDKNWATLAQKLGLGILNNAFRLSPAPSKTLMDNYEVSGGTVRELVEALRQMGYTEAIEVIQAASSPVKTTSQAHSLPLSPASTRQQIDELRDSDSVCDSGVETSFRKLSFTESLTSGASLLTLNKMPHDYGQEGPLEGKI

Nc1ccc(Cl)cc1
inactive: [1]

O=[N+]([O-])c1ccccc1
not listed: [1]
inactive: all other assays above

CC(C)(C)c1ccc(O)cc1
active: [13] 0.197 µM
not listed: [1] | [17]
inactive: all other assays above

Cc1ccc(O)cc1C
not listed: [1] | [17]
inactive: all other assays above

CC(Cl)(Cl)C(=O)O
not listed: [1] | [17]
inactive: all other assays above

[N-]=[N+]=[N-]
active: [2] 77 µM | [3] 68.6 µM | [5] 86.4 µM | [6] 93.6 µM | [9] 64.8 µM | [11] 81.1 µM | [12] 72.3 µM | [14] 80 µM
not listed: [1]
inactive: all other assays above

COCCOCCO
not listed: [1]
inactive: all other assays above

CCCCc1ccccc1
not listed: [1] | [17]
inactive: all other assays above

O=C(O)C1C(C(=O)O)C2(Cl)C(Cl)=C(Cl)C1(Cl)C2(Cl)Cl (configuration not stated)
not listed: [1]
inactive: all other assays above

CCN(CC)c1ccccc1
not listed: [1]
inactive: all other assays above

Nc1ccc2ccccc2c1
active: [9] 5.98 µM | [14] 50 µM
not listed: [1] | [17]
inactive: all other assays above

CCOS(=O)(=O)OCC
not listed: [1] | [17]
inactive: all other assays above

O=P1(N(CCCl)CCCl)NCCCO1 (configuration not stated)
not listed: [1]
inactive: all other assays above

OCC1CO1 (configuration not stated)
not listed: [1] | [17]
inactive: all other assays above

CCCN(CCC)c1c([N+](=O)[O-])cc(C(C)C)cc1[N+](=O)[O-]
active: [3] 71.1 µM | [12] 12.5 µM | [16] 43.3 µM
not listed: [1] | [17]
inactive: all other assays above

O=C(O)C(Cl)Cl
not listed: [1] | [17]
inactive: all other assays above

ClC(Cl)(Cl)c1ccccc1
not listed: [1] | [17]
inactive: all other assays above

CSC(C)(C)C=NO
not listed: [1] | [7] | [17]
inactive: all other assays above

O=P(Oc1ccccc1)(Oc1ccccc1)Oc1ccccc1
active: [3] 4.15 µM | [5] 37.8 µM | [9] 0.981 µM
not listed: [1] | [2]
inactive: all other assays above

Cc1ccc([N+](=O)[O-])cc1C
not listed: [1]
inactive: all other assays above

CC(Cc1ccc(OCC(=O)O)cc1)NCC(O)c1csc(C(F)(F)F)n1 (configuration not stated)
active: [9] 0.138 µM | [16] 0.0862 µM
not listed: [1] | [17]
inactive: all other assays above

O=[N+]([O-])c1ccc(Cl)c(Cl)c1
not listed: [1]
inactive: all other assays above

c1ccc2c(c1)Nc1ccccc1S2
active: [3] 50 µM | [9] 41.5 µM | [12] 65 µM | [16] 77.1 µM
not listed: [1] | [17]
inactive: all other assays above
